Laboratory results published in PubChem BioAssay AID1159580 (chemical genetic matrix, 2015).
About 2,000 (36%) of roughly 5,500 compounds were called active. Roughly 18% stayed inconclusive and do not appear here. No stated cut-off is given here; in the data, active means normalized growth mostly below about 0.91 (no sharp cut-off); inconclusive means no clear call, values can overlap the other calls; inactive means mostly above about 0.92. The list shows a part of the results.

Assay: chemical genetic growth profiling, strain panel (AID 1159580);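 further: tested at 20 µM; growth read once vehicle control cultures reached saturation at 30 °C; 1 = growth at the plate median or of vehicle wells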
Conditions: growth OD
[1] = S. cerevisiae deletion strains, locus YAL013W, strain DEP1, stronger effect = lower value
[2] = S. cerevisiae deletion strains, locus YBR229C, strain ROT2, stronger effect = lower value
[3] = S. cerevisiae deletion strains, locus YCL061C, strain MRC1, stronger effect = lower value
[4] = S. cerevisiae deletion strains, locus YDL101C, strain DUN1, stronger effect = lower value
[5] = S. cerevisiae deletion strains, locus YDR150W, strain NUM1, stronger effect = lower value
[6] = S. cerevisiae deletion strains, locus YEL061C, strain CIN8, stronger effect = lower value
[7] = S. cerevisiae deletion strains, locus YGR078C, strain PAC10, stronger effect = lower value
[8] = S. cerevisiae deletion strains, locus YHR030C, strain SLT2, stronger effect = lower value
[9] = S. cerevisiae deletion strains, locus YHR087W, strain rtc3, stronger effect = lower value
[10] = S. cerevisiae deletion strains, locus YJR043C, strain POL32, stronger effect = lower value
[11] = S. cerevisiae deletion strains, locus YJR075W, strain HOC1, stronger effect = lower value
[12] = S. cerevisiae deletion strains, locus YKL190W, strain CNB1, stronger effect = lower value
[13] = S. cerevisiae deletion strains, locus YLR039C, strain RIC1, stronger effect = lower value
[14] = S. cerevisiae deletion strains, locus YLR058C, strain SHM2 (second series), stronger effect = lower value
[15] = S. cerevisiae deletion strains, locus YLR085C, strain ARP6, stronger effect = lower value
[16] = S. cerevisiae deletion strains, locus YLR262C, strain YPT6, stronger effect = lower value
[17] = S. cerevisiae deletion strains, locus YML094W, strain GIM5, stronger effect = lower value
[18] = S. cerevisiae deletion strains, locus YMR219W, strain ESC1, stronger effect = lower value
[19] = S. cerevisiae deletion strains, locus YMR263W, strain SAP30, stronger effect = lower value
[20] = S. cerevisiae deletion strains, locus YNL153C, strain GIM3, stronger effect = lower value
[21] = S. cerevisiae deletion strains, locus YNL298W, strain CLA4 (second series), stronger effect = lower value
[22] = S. cerevisiae deletion strains, locus YNL322C, strain KRE1, stronger effect = lower value
[23] = S. cerevisiae deletion strains, locus YNR030W, strain Alg12, stronger effect = lower value
[24] = S. cerevisiae deletion strains, locus YOL006C, strain TOP1, stronger effect = lower value
[25] = S. cerevisiae deletion strains, locus YPL055C, strain LGE1, stronger effect = lower value
[26] = S. cerevisiae deletion strains, locus YPL241C, strain CIN2, stronger effect = lower value
[27] = S. cerevisiae deletion strains, locus YPR135W, strain CTF4, stronger effect = lower value
[28] = S. cerevisiae deletion strains, locus YGR229C, strain SMI1, stronger effect = lower value
[29] = S. cerevisiae deletion strains, locus YJL187C, strain SWE1, stronger effect = lower value
[30] = S. cerevisiae deletion strains, locus YMR307W, strain GAS1, stronger effect = lower value

Measured: normalized growth

Cc1ccc(CSC(=N)N)cc1
inactive: [1] 1.01 | [2] 0.994 | [3] 1.01 | [4] 0.994 | S. cerevisiae deletion strains, locus YDL134C, strain PPH21, stronger effect = lower value 1 | [5] 0.998 | [6] 0.976 | [7] 1.02 | [8] 0.995 | [9] 0.988 | [10] 1 | [11] 0.973 | [12] 1.01 | [13] 1.01 | [14] 1.01 | [15] 1.01 | [16] 1 | [17] 0.977 | [18] 1 | [19] 1.01 | [20] 0.999 | [21] 1 | [22] 0.995 | [24] 1.03 | [25] 1.01 | [27] 1.01 | S. cerevisiae strains, strain wild type, stronger effect = lower value 1.01
active: [23] 0.0939 | [26] 0.149

Cc1ccc(CS/C(N)=N\N)cc1
inactive: [1] 0.993 | [2] 0.996 | [3] 0.98 | [4] 0.97 | [5] 0.95 | [6] 1 | [7] 1 | [28] 0.978 | [8] 0.836 | [9] 0.983 | [29] 0.995 | [10] 0.978 | [11] 1.02 | [12] 0.982 | [13] 0.846 | [14] 0.99 | [15] 0.952 | [16] 0.889 | [17] 1.01 | [18] 0.989 | [19] 0.976 | [30] 1.05 | [20] 0.979 | [21] 0.963 | [22] 0.999 | [23] 0.976 | [24] 0.854 | [25] 0.967 | [26] 0.969 | [27] 0.907

N=C(N)SCCc1cccc(CCSC(=N)N)c1
inactive: [1] 0.957 | S. cerevisiae deletion strains, locus YAL040C, strain CLN3, stronger effect = lower value 1.05 | S. cerevisiae deletion strains, locus YCL061C, strain MRC1 (second series), stronger effect = lower value 0.984 | S. cerevisiae deletion strains, locus YDR363W, strain ESC2, stronger effect = lower value 0.997 | S. cerevisiae deletion strains, locus YER002W, strain NOP16, stronger effect = lower value 1.02 | [7] 0.992 | [30] 1.01 | [20] 1.16 | S. cerevisiae deletion strains, locus YNL175C, strain NOP13, stronger effect = lower value 1.02 | S. cerevisiae deletion strains, locus YNL197C, strain WHI3, stronger effect = lower value 0.981 | S. cerevisiae deletion strains, locus YNL224C, strain SQS1, stronger effect = lower value 1.05 | [22] 0.975 | S. cerevisiae deletion strains, locus YOR083W, strain WHI5 (second series), stronger effect = lower value 0.963

CC1(C)CCC(C(C)(C)O)CC1
inactive: [1] 0.988 | [2] 1.01 | [3] 0.999 | [4] 1 | [5] 0.985 | [6] 1.03 | [7] 1.02 | [28] 0.991 | [8] 1.02 | [9] 1.02 | [10] 0.988 | [11] 1 | [12] 0.992 | [13] 0.978 | [14] 0.995 | [15] 1.04 | [16] 0.939 | [17] 1.04 | [18] 0.998 | [19] 1.01 | S. cerevisiae deletion strains, locus YNL128W, strain TEP1, stronger effect = lower value 0.99 | [20] 1.01 | [21] 0.994 | [22] 0.994 | [23] 1.01 | [24] 0.984 | [25] 1.01 | [26] 1.04 | [27] 0.989
active: [29] 0.838
